Screening results: PubChem, National Center for Advancing Translational Sciences (NCATS)
In the library only some 5.8% were active in any assay of this set; here they are far more common.
ALOX12 inh – ALOX12 (human) lipoxygenase inhibition; 580,000 tested, 1.1% active; Potency, µM (doses to about 108 µM), inactives show at the top dose activity change, negative = inhibition, usual class: inhibitors; purified 12hLO, xylenol orange hydroperoxide absorbance; AID 1671190; also: % is scaled to controls: 0 for no effect and ±100 for the full control effect
Target sequence (P18054 whole entry, looked up): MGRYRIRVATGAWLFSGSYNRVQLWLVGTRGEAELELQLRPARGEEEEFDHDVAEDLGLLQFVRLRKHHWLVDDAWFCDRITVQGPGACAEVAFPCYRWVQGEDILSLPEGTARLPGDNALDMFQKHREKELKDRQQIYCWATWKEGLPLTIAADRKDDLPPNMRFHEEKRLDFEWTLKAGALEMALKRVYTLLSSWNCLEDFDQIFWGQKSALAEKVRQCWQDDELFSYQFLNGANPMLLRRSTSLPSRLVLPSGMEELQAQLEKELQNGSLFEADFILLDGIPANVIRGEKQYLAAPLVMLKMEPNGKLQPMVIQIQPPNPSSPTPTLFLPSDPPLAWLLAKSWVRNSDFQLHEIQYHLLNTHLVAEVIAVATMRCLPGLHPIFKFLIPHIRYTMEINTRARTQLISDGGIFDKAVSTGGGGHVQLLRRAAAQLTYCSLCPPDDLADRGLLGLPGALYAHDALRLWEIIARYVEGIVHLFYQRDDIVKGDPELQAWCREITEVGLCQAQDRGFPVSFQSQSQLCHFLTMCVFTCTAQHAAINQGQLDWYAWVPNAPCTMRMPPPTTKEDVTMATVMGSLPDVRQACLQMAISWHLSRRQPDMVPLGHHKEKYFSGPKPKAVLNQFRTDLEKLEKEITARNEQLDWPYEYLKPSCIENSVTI
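Hydroperoxide product was detected by ferrous iron/xylenol orange as the 573 to 405 nm absorbance ratio. Arachidonic acid at 40 uM (final) was turned over for 30 min at room temperature by 150 nM human 12hLO, pH 7.0 Hepes buffer, after 15 min compound preincubation.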
KB-3-1 tox – KB-3-1 parental cell cytotoxicity; 400,000 tested, 1.4% active; Potency, µM (top dose mostly 46.1 µM), usual class: cytotoxic; KB-3-1 viability, CellTiter-Glo ATP luminescence, 72 h; also: % is scaled to controls: 0 for no effect and ±100 for the full control effect; nearly all actives have a fitted effect of over 60% in size
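Screening of KB-3-1 cells (DMEM, 10% FBS, phenol-red free) ran from lowest to highest compound concentration; after 72 h at 37 °C viability was read luminescently and curves fitted.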
PINK1 modulator – changes PINK1 expression. AID 624263. PINK1 immunofluorescence, high-content cytometry, 24 h. 410,000 tested, 0.2% active. Potency, µM (top dose mostly 76.6 µM), for inactives: at the top dose activation (PINK1 increase), hits mostly activators; active = well fitted activation curve with a large enough effect; inconclusive = small, poorly fitted or top-dose-only effect; cell line not stated here; also: % of control where 0% means no effect; nearly all actives have a fitted effect of over 65% in size
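Decision-based qHTS: stable cells, 24 h exposure to five compound concentrations, CCCP as control. Fixed cells stained for PINK1 plus nuclear, mitochondrial and cell markers, cytometer read.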
MCF10A rereplic – induces DNA re-replication in MCF 10a normal breast cells; MCF 10A DNA re-replication, Hoechst nuclear intensity, 48 h; Potency, µM (highest dose often 46.1 µM), without a hit: at the highest dose activity, positive = re-replication, actives largely listed as activators; 350,000 tested, 2.9% active; also: % of control where 0% means no effect; nearly all actives have a fitted effect of over 50% in size
KB-V1 cytotox – kills drug-selected multidrug resistant KB-V1 cells. KB-V1 MDR cells viability, CellTiter-Glo, 72 h. AID 1347076. Potency, µM (highest dose often 46.1 µM), hits mostly cytotoxic. 400,000 tested, 3.4% active; also: % is scaled to controls: 0 for no effect and ±100 for the full control effect; nearly all actives have a fitted effect of over 60% in size
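Drug-selected KB-V1 cells, grown in DMEM lacking phenol red with 10% FBS, receive compound titrations; after three days at 37 degrees C, surviving cell ATP is quantified by CellTiter-Glo luminescence and responses normalized and curve-fitted.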
SW480 rerep – DNA re-replication induction in SW480 cells; AID 624297; Potency, µM (titrated, usually from 46.1 µM), for the others: top-dose re-replication activation, most hits filed as activators; SW480 DNA re-replication, Hoechst DNA content imaging, 48 h; 340,000 tested, 1.8% active; also: % of control where 0% means no effect; nearly all actives have a fitted effect of over 55% in size
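Quantitative HTS format with DMSO vehicle controls; 48 hr drug incubation at 37 C, then 40 min Hoechst staining and scanning imager measurement at 405 nm excitation.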
An asterisk follows results filed as active; i = inactive; ? = inconclusive; / = not tested or not shown; ! = repeats disagree; [ ] = another dose, or the depositor's remark. Unless noted, calls follow the shape of the dose curve; as a rule, active = well fitted curve in the direction sought with a large enough effect; inconclusive = small, poorly fitted or top-dose-only effect, or another doubt; inactive = no such curve, though single readings can be large; an effect the other way counts as inactive or inconclusive. Potency is read from the fitted curve at half-maximal effect.

SMILES | ALOX12 inh | KB-3-1 tox | PINK1 modulator | MCF10A rereplic | KB-V1 cytotox | SW480 rerep
O=C(CSc1nnc2scc(-c3ccc(Cl)cc3)n12)NCc1ccco1 | -3% | i | -3%[38.3 µM] | ? | 23µM* | 0%
COCC(=O)N1CCc2oc(C)c(C(=O)N(C)C)c2C1 | 24% | / | / | / | / | /
O=C(CCCSc1nc2ccccc2[nH]1)NCc1ccccc1Cl | -28% | i | -1% | 0% | 16µM* | /
CC(C)C(=N)N | 27% | / | / | / | / | /
NC1=NC(=O)/C(=C/c2ccccc2OS(=O)(=O)c2ccccc2)S1 | 1% | i | ? | 1% | i | 13%
CCn1c(SCC(=O)Nc2oc(-c3ccccc3)c(-c3ccccc3)c2C#N)nnc1-c1ccncc1 | 10% | i | 1% | 23µM* | i | 9%
COc1ccc2ccc3cccc[n+]3c2c1 | 4% | 13µM* | -3% | ? | i | ?
Cc1ccc(C(=O)CSc2nnc(COc3cccc4cccnc34)o2)cc1 | 3% | i | -6%[38.3 µM] | -1% | i | -7%
COc1ccccc1-c1noc2nc(Nc3cccc(Cl)c3)ccc12 | 28µM* | / | / | / | / | /
Cc1ccc(-c2cc(-c3ccccc3Cl)[nH]n2)c(O)c1 | ? | i | 7%[38.3 µM] | 6% | i | 16%
COc1ccc(C2=NOC(C(=O)Nc3ccc(OC(F)(F)F)cc3)C2)cc1 (stereo unspecified) | 8% | / | / | / | / | /
CCC(c1cccs1)N1C(=O)[C@H]2CN(S(=O)(=O)c3cc(C)ccc3C)C[C@H]2C1=O (stereo partly specified) | 1% | / | / | / | / | /
Cc1ccc(C(=O)N2CCN(c3ccc(NC(=S)NC(=O)c4cccs4)cc3)CC2)cc1 | 11µM* | ? | 1% | ? | i | 10µM*
Cc1cc2c(c(=O)n(-c3ccccc3)c(=O)n2CC(=O)Nc2ccccc2F)n1C | 45µM* | / | / | / | / | /
CC(C)C[C@H]1CNC(=S)N1C[C@H]1CCCN1C[C@H](Cc1ccccc1)N1C[C@H](Cc2ccc(O)cc2)N(CC2CCCCCC2)C1=S | 40µM* | ? | 8% | / | ? | /
COc1ccc(CCn2c(=N)c(C(=O)NCc3ccco3)cc3c(=O)n4ccccc4nc32)cc1 | -13% | i | -3%[38.3 µM] | 9.2µM* | 23µM* | 14%
COc1ccccc1CNc1oc(-c2ccc(C)cc2)nc1C#N | -9% | / | / | / | / | /
Cc1ccc(-c2cc(C(=O)Nc3ccc(S(=O)(=O)N4CCCCC4C)cc3)no2)cc1F (stereo unspecified) | 0% | / | / | / | / | /
N=c1c(S(=O)(=O)c2ccccc2)cc2c(=O)n3ccccc3nc2n1Cc1ccco1 | -22% | i | 5% | 1% | i | 18%
COc1ccc(NC(=O)Nc2ccc(C)c(OCc3cc(=O)n4ccccc4n3)c2)cc1OC | 5% | / | / | / | / | /
CCOc1ccc(N(CC)C(=O)C(=O)c2c(C)n(C)c3ccccc23)cc1 | -7% | / | / | / | / | /
CN(C)CCOc1ccc2c(c1)C(=O)C(=Cc1ncc([N+](=O)[O-])n1C)C2 | ? | ? | 2% | / | 3.7µM* | /
CC[n+]1c(/C=C2\C=C(C)CC(C)(C)C2)sc2ccccc21 | ? | i | 13µM* | ? | i | ?
Cc1ccc(CN(C)C(=O)c2ccc(S(=O)(=O)N(C)c3ccccc3)cc2)o1 | -25% | i | 0% | ? | i | 8.2µM*
Nn1c(SCC(=O)Nc2ccc3c(c2)OCO3)nnc1-c1ccccc1 | 18% | i | -4%[38.3 µM] | 2% | ? | -1%
SMILES | ALOX12 inh | KB-3-1 tox | PINK1 modulator | MCF10A rereplic | KB-V1 cytotox | SW480 rerep
O=C(C1CC(=O)N(C2CCCC2)C1)N1CCC(Cc2ccccc2)CC1 (stereo unspecified) | 9% | i | / | 0% | 13µM* | 5%
CCc1ccc(OCc2ccc(C(=O)NCc3ccccn3)o2)cc1 | 12% | i | 2% | 26% | i | 4%
COC1CN(c2cccc(F)c2)C12CCN(C(=O)CC1CCCCC1)CC2 (stereo unspecified) | -4% | / | / | / | / | /
C/C=C1\NC(=O)[C@H](C)NC(=O)[C@@H](NC(=O)[C@H](Cc2ccc(O)cc2)NC(=O)[C@@H](NC(=O)/C(C)=C/C)C(C)C)[C@@H](C)OC(=O)[C@H](CCCc2ccc(O)cc2)NC(=O)[C@@H](CCC(=O)OC)NC1=O | ? | i | 1% | / | i | /
Cc1ccccc1C(=O)NN=C(C1CC1)C1CC1 | 23% | / | / | / | / | /
CC(=O)Nc1cccc(Oc2ccc3nnc(-c4ccc(Cl)cc4)n3n2)c1 | -35% | / | / | / | / | /
CCCCCCCCNC(=O)/C(C#N)=C/c1ccc(SC)cc1 | 1% | i | 9% | -14% | 21µM* | 2.1µM*
Cc1cc(-c2ccc(N3CCOCC3)cc2)nc2ccccc12 | ? | i | 1% | 21µM* | i | ?
O=C(Nc1ccc(O)cc1)c1cc2n(n1)C(C(F)(F)F)CC(c1ccco1)N2 (stereo unspecified) | 0% | 10µM* | 5% | ? | ? | ?
Cc1ccc(-c2cc(C(=O)N3CCN(c4ccccc4O)CC3)c3ccccc3n2)o1 | ? | i | -1% | 14% | i | 27%
O=C(NCc1nc(-c2ccccc2)no1)NC1CCCCC1 | 21% | / | / | / | / | /
CC(C)CC(=O)NC(c1ccccc1)c1c(O)ccc2ccccc12 (stereo unspecified) | 18% | i | 0% | 0% | i | -4%
CC1=C/C(=N\NC(=O)c2ccc(N)cc2)CC1 | 53% | / | / | / | / | /
CC(C)C[C@@H](CN1CCCC1CN1C(=S)NC[C@@H]1Cc1ccc(O)cc1)N1C[C@H](Cc2ccc(O)cc2)N(CC2CCCCC2)C1=S (stereo partly specified) | ? | ? | -1% | 7.3µM* | ? | ?
O=C(O)C(c1c[nH]c2ccccc12)N1CCN(S(=O)(=O)c2ccccc2)CC1 (stereo unspecified) | -24% | / | / | / | / | /
COc1ccc(CNc2cccc3[nH]c(C(F)(F)F)nc23)cc1 | 5% | i | ? | 43% | i | -5%
CCOc1ccc(C(=O)C(C)OC(=O)C2CCN(c3ccc(C(F)(F)F)cn3)CC2)cc1 (stereo unspecified) | -7% | ? | 0% | 10% | ? | 1%
Oc1ccc(C[C@H]2CNC(=S)N2CC2CCCN2C[C@H](Cc2ccccc2)N2C[C@H](Cc3ccc(O)cc3)N(CC3CCCCCC3)C2=S)cc1 (stereo partly specified) | 11µM* | ? | 0% | -23% | ? | -4%
O=C(Nc1nc(-c2cccs2)cs1)c1ccc(Cl)cc1 | ? | ? | 4% | ? | 21µM* | 0%
O=S(=O)(c1cc(Cl)c(Cl)cc1Cl)N1CCN2CCCC2C1 (stereo unspecified) | 0% | i | 13% | -9% | i | 0.37µM*
CCOC(=O)[C@]12CCC=C1N(Cc1ccc(Cl)cc1Cl)C(=O)[C@H](CC(=O)NCc1cccc(C(F)(F)F)c1)C2 | 1% | ? | 2% | / | 21µM* | /
CC(C)C(=O)Nc1ccc(F)c(F)c1 | -9% | / | / | / | / | /
Nc1cccnc1S(=O)(=O)c1cccc(C(F)(F)F)c1 | -5% | i | 0% | -2% | i | 2.9µM*
